Screens: PubChem, National Center for Advancing Translational Sciences (NCATS)
Shown are actives, neighbours in structure and some others; about 19% of the full set was active somewhere.
HT1080NT lethal: kills 2HG-producing HT-1080-NT fibrosarcoma cells; HT-1080-NT fibrosarcoma viability, CellTiter-Glo ATP luminescence, 48 h; Potency, µM (highest dose often 46.1 µM), usual class: cytotoxic; hit rate 1.6% among 360,000; AID 686970;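 note: NT is the 2HG producing partner of a matched IDH1 knockdown line; nearly all actives have a fitted effect of over 55% in size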
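HT-1080-NT; 750 cells/well; 5% FBS RPMI; 48 h compound, 37 degrees C; CellTiter-Glo luminescence; curve fitting and curve-class assignment.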
TDP1 cell noCPT: qHTS for Inhibitors of human tyrosyl-DNA phosphodiesterase 1 (TDP1): qHTS in cells in absence of CPT. Potency, µM (highest dose often 46.2 µM), hits mostly inhibitors. DT40 Tdp1-/- hTDP1 cells, no CPT, ATP luminescence, 48 h. AID 686978, 2013. hit rate 15% among 420,000; note: nearly all actives have a fitted effect of over 55% in size
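No-CPT arm: Tdp1-/-;hTDP1 DT40 cells (400/well) plus compounds, incubated ≥48 hr at 37 °C. Readout CellTiter-Glo luminescence.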
IL1B secr inh: inhibitors of inflammasome signaling (IL-1 beta secretion); THP-1 LPS/ATP IL-1B secretion, AlphaLISA, 16 h; hits give low values; activity change, % at 57.5 µM; hit rate 4.7% among 360,000; in the data active = activity change below about -50%; inconclusive = mostly about -30% to -49%
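Secreted IL-1B measured by AlphaLISA bead assay after 16 h compound exposure of THP-1 cells; compounds (final up to 57.5 uM) added 1 h before LPS (250 ng/mL) and ATP (1.25 mM) stimulation; lower signal means less secretion.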
HT1080 IDH1KD tx: HT-1080 IDH1 knockdown cell toxicity (counter line); HT-1080 IDH1 knockdown viability, ATP luminescence, 48 h; Potency, µM (series often up to 46.1 µM), actives largely listed as cytotoxic; hit rate 2% among 360,000
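Cytotoxicity counter-line: IDH1KD HT-1080, 48 h, CellTiter-Glo. Curves classed by r2, magnitude and activity.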
TDP1 cell CPT: DT40-hTDP1 cell growth loss with CPT; hit rate 12% among 420,000; Potency, µM (top dose mostly 46.2 µM), hits mostly inhibitors; chicken DT40 Tdp1-/-;hTDP1 cells + 20 nM CPT, ATP luminescence, 48 h; note: nearly all actives have a fitted effect of over 55% in size
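Cell growth measured by CellTiter-Glo luminescence after a minimum 48 h, 37 C compound exposure with 20 nM CPT in Tdp1-knockout DT40 cells stably expressing hTDP1, seeded 400/well; qHTS titration format.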
ELG1 repair inh: ELG1-dependent DNA repair inhibition; Potency, µM (top dose mostly 46.1 µM), usual class: inhibitors; HEK293T ELG1-luciferase reporter, luminescence, 16 h; DNA damage induced by 5-fluorouridine; hit rate 2.3% among 330,000; note: nearly all actives have a fitted effect of over 55% in size
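DMSO vehicle served as the neutral condition. Each well held 2,000 cells given 5-fluorouridine plus compound; after 16 hr at 37 °C/5% CO2, ONE-Glo was added and luciferase measured 30 min later.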
Hits are given with their value; 0 = inactive; ? = inconclusive; - = no result shown; [ ] = remark or other dose. Unless noted, calls come from the whole dose curve; as a rule, active = well fitted curve in the direction sought with a large enough effect; inconclusive = small, poorly fitted or top-dose-only effect, or another doubt; inactive = no such curve, though single readings can be large; an effect the other way counts as inactive or inconclusive.

SMILES	HT1080NT lethal	TDP1 cell noCPT	IL1B secr inh	HT1080 IDH1KD tx	TDP1 cell CPT	ELG1 repair inh
N#Cc1nccnc1S(=O)(=O)c1cccs1	21µM	1µM	-98	?	0.65µM	?
CCOC(=O)C1CCN(c2nc3cc(OC)ccc3cc2C#N)CC1	0	0	0	0	0	?
CCOC(=O)c1c(NC(=O)c2cccs2)sc2c1CC(C)(C)OC2	0	26µM	?	0	?	9.2µM
C=CCN1C(=O)CSc2ccc(C(=O)NC(C)c3ccccc3)cc21 (stereo not given)	0	0	0	0	0	0
COc1ccc(S(=O)(=O)N2CCCC2CNC(=O)C(=O)NCc2ccc(C)cc2)cc1 (stereo not given)	0	16.4µM	0	0	?	0
O=C(NCC(c1ccco1)N1CCc2ccccc21)C(=O)Nc1ccc(F)cc1F (stereo not given)	?	3.3µM	0	?	4.1µM	?
COc1ccc([C@@H](C)NC(=O)c2ccc3oc(C(C)C)nc3c2)cc1	0	16µM	0	0	?	0
Cc1ccc(-n2c(=O)c3ccc(C(=O)NCc4ccccc4Cl)cc3n(Cc3ccccc3F)c2=O)cc1	-	0	-	-	0	-
CCOC(=O)N1CCN(C2=C(NS(=O)(=O)c3ccccc3)C(=O)c3ccccc3C2=O)CC1	?	?	0	0	13µM	0
COc1ccc2cc3cc(C(=O)Nc4cc(OC)c(OC)c(OC)c4)oc3nc2c1	0	?	0	0	?	16µM
CSCc1ccc(C(=O)Nc2ccc(C(N)=O)cc2)cc1	0	0	0	0	0	?
CN(Cc1cccc(Cl)c1Cl)C(=O)c1ccccc1SCC(=O)N1CCCC1	?	13µM	0	0	12µM	-
O=C(NCCO)C(=O)Nc1c2c(nn1-c1ccc(F)cc1)CSC2	-	0	-	-	0	-
Cc1cc(C)nc(NC2=NC3CCCCC3N2)n1 (stereo not given)	0	?	0	0	21µM	?
Cc1[nH]c2ccc(C(=O)OCC(=O)Nc3cccc(S(N)(=O)=O)c3)cc2c1C	0	?	0	0	?	?
Cc1cc(N/N=C/c2ccc(O)cc2)nc(NS(=O)(=O)c2ccccc2)n1	0	?	0	0	0	0
CC1CCN(S(=O)(=O)c2ccc(NC(=O)c3cccs3)cc2)CC1	0	?	0	0	?	0
COc1ccc(C(=O)OCc2c(-c3cccc(OC)c3)ncc3ccccc23)cc1	?	0	0	0	?	?
CCOC(=O)Cc1csc(SCC(=O)Nc2cccc(C#N)c2)n1	0	0	0	0	0	0
Cc1ccc(Cl)c2c1NC(=O)C2(O)CC(=O)c1ccc(Br)cc1 (stereo not given)	0	0	0	0	0	?
COc1ccc(C(CNC(=O)CCNS(=O)(=O)c2ccccc2)N2CCOCC2)cc1 (stereo not given)	0	0	0	0	0	-
O=C(Nc1cccc(Cl)c1)c1cc(S(=O)(=O)N2CCCc3ccccc32)ccc1F	-	4.1µM	-	-	10µM	-
COc1cccc(S(=O)(=O)N(C)C[C@H]2Oc3ncc(Br)cc3C(=O)N([C@@H](C)CO)C[C@@H]2C)c1	0	?	0	0	?	-
COc1ccc(-c2nc3c(c(SCC(=O)N4CCCCC4)n2)Cc2c(CO)cnc(C)c2O3)cc1	-	1.3µM	-	-	2.6µM	-
CCOC(=O)C(=CNNc1ccccc1)C(=O)OCC	0	16µM	0	0	4.6µM	6.5µM
SMILES	HT1080NT lethal	TDP1 cell noCPT	IL1B secr inh	HT1080 IDH1KD tx	TDP1 cell CPT	ELG1 repair inh
CC(c1ccco1)N(C(=O)COc1ccc(Cl)cc1Cl)c1ccccn1 (stereo not given)	?	20.6µM	?	0[9.24 µM]	?	?
CCCOc1ccc(C2Nc3cccc4cccc(c34)N2)cc1	0	6.51µM	0	0	20.6µM	?
C[N+]1(CC(=O)c2ccc(Cl)c(Cl)c2)CCOCC1	-	0	-	-	0	-
O=c1[nH]c(N/N=C\c2ccc3c(c2)OCO3)nc2ccccc12	0	23µM	0	0	?	?
COc1ccc(OC(=O)c2cnn(-c3ccccc3)c2C)cc1	0	0	0	0	0	?
Cc1ccc(Cn2c(=N)c(C(=O)NC3CCCC3)cc3c(=O)n4ccccc4nc32)cc1	0	6.5µM	0	0	10µM	0
COCC(=O)Nc1cc(C(=O)N2CC3CCCC2C3)c2c(c1)nc(-c1ccncc1)n2C (stereo not given)	-	0	-	-	0[9.04 µM]	-
COc1ccc(C=C2OC(=O)C(C(C)=O)=C2O)cc1	0	16µM	0	0	?	-
Cn1cc(CCNCc2cn[nH]c2-c2ccc(-c3ccccc3)cc2)cn1	?	?	0	?	?	?
Cn1c(=O)c2cc(C(=O)Nc3cccc(C#N)c3)sc2c2ccccc21	-	0	-	-	?	-
COc1ccccc1/C=C/C(=O)NCC(=O)N=Nc1c(O)[nH]c2ccccc12	0	?	0	0	0	0
Cc1noc2ncnc(N3CCCCC3)c12	0	?	0	0	0	0
CC[C@]1(O)CC2CN(CCc3c([nH]c4ccccc34)[C@@](C(=O)OC)(c3cc4c(cc3OC)N(C)[C@H]3[C@@](O)(C(N)=O)[C@H](O)[C@]5(CC)C=CCN6CC[C@]43[C@@H]65)C2)C1 (stereo not given in full)	-	0.34µM	-	-	0.34µM	-
O=S1(=O)c2ccccc2Nc2ccccc21	0	0	-73	0	0	0
CN1C(=O)CC(Sc2ccccc2C(=O)O)C1=O (stereo not given)	0[9.24 µM]	0	0	0	0	0
O=C1C(=O)c2ccccc2C([O-])=C1[n+]1ccccc1	0	0	0	0	0	18.3µM
Cc1nc(SCc2ccccc2F)c2oc3ccccc3c2n1	0	13µM	0	0	0	?
Cc1ccc(C)c(OCC(=O)Nc2ccc3c(c2)OCO3)c1C	0	18µM	0	0	?	0
COc1ccc(OC)c(-c2noc(N3CCN(c4ccc(Cl)cc4)CC3)n2)c1	-	15µM	-	-	?	-
COc1ccc(C(C(=O)NC(C)(C)C)N(C[C@H]2CC[C@@H]([C@@H]3CC[C@H](CO)O3)O2)C(=O)c2ccccc2)cc1 (stereo not given in full)	0	0	0	0	0	?
COc1ccc(CN2CCn3ncc(C(=O)Nc4cccc(C)c4)c3C2=O)cc1	0	?	0	0[9.24 µM]	?	?
O=C(CCn1cnc2ccccc2c1=O)NCc1ccccc1	-	0	-	-	?	-
O=C(CCCCl)NC(=S)Nc1cc(C(F)(F)F)ccc1N1CCOCC1	0	14.6µM	?	0	?	0
COc1ccc(OC(C)C(=O)N(C)Cc2nc(-c3ccccc3)no2)cc1 (stereo not given)	0	?	0	0	0	0
CCOC(=O)C1(C)CCN1C(=O)c1ccc(C)cc1 (stereo not given)	0	0	0	?	0	-
